Assay outcomes from PubChem.
Pf Dd2 growth = qHTS Primary assay for Inhibitors of Plasmodium falciparum Dd2 growth in vitro. P. falciparum Dd2 growth, SYBR Green, 72 h. Potency, µM (highest dose often 28.9 µM), inactives show at the highest dose activity, negative = inhibition, actives largely listed as inhibitors. 120,000 compounds, 4.3% hits; active = well fitted inhibition curve with a large enough effect;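 note: plate controls were DMSO vehicle for no effect and reference drug for full effect; nearly all actives have a fitted effect of over 65% in size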
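Infected erythrocytes (Dd2, 0.3% parasitemia, 2.5% hematocrit final) are added to compound in RPMI-1640/Albumax II medium, grown 72 h at 37C in low oxygen, then lysed with saponin/Triton-X containing SYBR Green and read by fluorescence.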
* = called active by the depositor; [ ] = dose if it differs, or a comment. This is one part of a sample in which hits are shown more often than they occur. Potency is the fitted concentration of half-maximal effect.

How did CCCC1CCN(C(=O)c2coc(COc3ccc4ccc(OC)cc4c3)n2)C1 (stereo not given) do in these assays?
Pf Dd2 growth: -20.6%

Results for Cc1ccc(CN2CC[C@H](c3nnc(-c4ccccc4)o3)C2)cc1 ?
Pf Dd2 growth: 10µM*

Results for NCc1cccc(-c2ccccn2)c1 ?
Pf Dd2 growth: -28.3%[44.1 µM]

How did CC(C)C1c2nccn2CCCN1C(=O)CN1CCCC1=O (stereo not given) do in these assays?
Pf Dd2 growth: 15.5%

What do the screens show for `O=C(c1ccc2c(c1)OCO2)N1CCC2(CC(c3cccnc3)=NO2)C1` (stereo not given)?
Pf Dd2 growth: 7.5%

What do the screens show for `Cn1nccc1C(=O)N1CCC2(CC1)OCCN(Cc1ccccc1F)C2=O`?
Pf Dd2 growth: -8.4%[44.1 µM]

What do the screens show for `Cc1ccc(NC(=O)Cn2c(N3CCN(c4ccccc4)CC3)nc(C)cc2=O)c(C)c1`?
Pf Dd2 growth: -8.3%

Results for O=C(O)C[C@@H]1CCN(C(=O)Cc2ccccc2)C[C@@H]1CCN1CCN(c2ccccn2)CC1 ?
Pf Dd2 growth: -21.4%

How did Cc1cc(Cn2cc3c4c(cccc42)[C@H](CC(C)C)N[C@H](C(=O)O)C3)no1 do in these assays?
Pf Dd2 growth: inactive

What do the screens show for `Cc1cnc(-c2cccnc2)n1CC1CCN(CC2CC2)CC1`?
Pf Dd2 growth: -14.6%

How did Cn1nc(C2CCN(C(=O)CCC3CCCC3)CC2)c2c1CCOC2 do in these assays?
Pf Dd2 growth: inactive[5.79 µM]

Results for O=C(Cn1nnnc1CN1CCCC1)N1CCN(C2CCc3ccccc3C2)CC1 (stereo not given) ?
Pf Dd2 growth: -11.3%

Results for Cc1ccc(-c2nc(CNC(=O)[C@@H]3CCC[C@H](N)C3)[nH]c2-c2ccccn2)cc1 ?
Pf Dd2 growth: 10µM*

Results for O=C(c1ccccn1)N1CCCC2(COc3ccccc3[S+](=O)([O-])N2)C1 (stereo not given) ?
Pf Dd2 growth: 15.7%

How did Cc1noc(C)c1CN1CCc2nc(C(=O)Nc3cccc(C(F)(F)F)c3)oc2CC1 do in these assays?
Pf Dd2 growth: 12.6µM*

Results for O=C(COc1ccccc1)NCC(c1ccc(Cl)cc1)N1CCOCC1 (stereo not given) ?
Pf Dd2 growth: -3.5%

Results for Cc1ccc(C)c(N2CCN(CCCNC(=O)Cn3c(-c4cccs4)cc4ccccc43)CC2)c1 ?
Pf Dd2 growth: 7.94µM*

What do the screens show for `Cc1cccc(-c2ccc3c(c2)C(=O)N2CC[C@H](N)[C@H]2C(=O)N3)c1C`?
Pf Dd2 growth: -7.7%[44.1 µM]

What do the screens show for `CCOc1ccc(C(=O)Nc2c(C(=O)N3CCN(c4ccccc4F)CC3)oc3ccccc23)cc1`?
Pf Dd2 growth: -8.9%

Results for COc1cncc(N2CC3(COCC(=O)N(Cc4cccc(OC(F)(F)F)c4)C3)C2)c1 ?
Pf Dd2 growth: inactive

How did COc1ncccc1-c1nc(N2CCOCC2)cc2c1CN(CC(F)(F)F)C2=O do in these assays?
Pf Dd2 growth: 76.7%[44.1 µM]

What do the screens show for `COC1CN(c2cccc(F)c2)C12CCN(C(=O)C1CCC1)CC2` (stereo not given)?
Pf Dd2 growth: inactive

How did CN1c2cc(C(=O)NCc3cccc(F)c3)ccc2C(=O)N2CCCCC21 (stereo not given) do in these assays?
Pf Dd2 growth: inactive

Results for CCCCc1nn(CC(=O)N2CCC(c3ccccc3)CC2)c(=O)n1CC ?
Pf Dd2 growth: -8.1%

Results for Cc1c(Cl)cccc1Nc1nn2c(=O)c3ccc(C(=O)NCCC4=CCCCC4)cc3nc2s1 ?
Pf Dd2 growth: 3.98µM*

How did CCn1cc(-c2ccc(C)cc2)cc1C(=O)N1CCN(c2ccccn2)CC1 do in these assays?
Pf Dd2 growth: -33.2%

How did COC(=O)[C@@H]1Cc2ncn(C(C)C)c2CN1C(=O)c1ccc(OC)cc1 do in these assays?
Pf Dd2 growth: 5.4%[44.1 µM]

How did Cc1nc2c(c(-c3ccc(O)cc3)n1)CN(Cc1ccc(C(F)(F)F)cc1)CC2 do in these assays?
Pf Dd2 growth: -3.0%

What do the screens show for `COc1cccc(NC(=O)c2cnc3c(c2)N(Cc2ccccc2)CCC3)c1`?
Pf Dd2 growth: -10.7%[44.1 µM]

Results for Cc1c(Cl)cccc1-n1ncc(C(=O)N2CCC(C)CC2)c1C1CCN(C(=O)OC(C)(C)C)CC1 ?
Pf Dd2 growth: 11.2µM*

What do the screens show for `Cc1nccc(N2CCC3(CC2)CN(CCCN2CCC(N(C)C)C2)C(=O)O3)n1` (stereo not given)?
Pf Dd2 growth: -11.6%

How did NCc1ccccc1-c1cc(F)cc(F)c1 do in these assays?
Pf Dd2 growth: 12.6µM*

What do the screens show for `Oc1ccc(-c2nc(C3CC3)nc3c2CCN(Cc2ccc(F)cc2)CC3)cc1`?
Pf Dd2 growth: 3.98µM*

Results for CN(Cc1nc(-c2ccncc2)no1)C(=O)C1CNCCO1 (stereo not given) ?
Pf Dd2 growth: -7.8%

Results for COCc1nc2ccccc2n1CCOc1cccc(C)c1 ?
Pf Dd2 growth: 22.2%

Results for Cc1cc(C(=O)N[C@@H]2CN(Cc3ccccn3)C[C@H]2CN(C)C)n[nH]1 ?
Pf Dd2 growth: 19.3%

How did O=C1Nc2ccccc2CC12CCCN2C1CCCCC1 (stereo not given) do in these assays?
Pf Dd2 growth: 10µM*

What do the screens show for `O=C(CN1CCOCC1)N1CC(F)(F)C[C@H]1c1nc(C2CC2)no1`?
Pf Dd2 growth: 21.8%

How did CCOc1ccc(C(=O)NCCn2ccn3nc(-c4ccc(OC)cc4)cc3c2=O)cc1 do in these assays?
Pf Dd2 growth: inactive

Results for Cc1ccc(CNC(=O)CN2C(=O)NC3(CCCCC3)C2=O)cc1 ?
Pf Dd2 growth: -1.5%

How did COc1cccc(CCC(=O)N2CCC(C3CCNC3)CC2)c1 (stereo not given) do in these assays?
Pf Dd2 growth: 11.3%

How did O=C1NC(C(=O)NCCc2ccccc2)Cn2cccc21 (stereo not given) do in these assays?
Pf Dd2 growth: inactive

How did O=C(Nc1ccc(F)cc1)Nc1cccc(-c2ccc(N3CCOCC3)nn2)c1 do in these assays?
Pf Dd2 growth: inactive

How did CCOc1ccc(NC(=O)c2cnc(Nc3ccccc3OC)c3ccccc23)cc1 do in these assays?
Pf Dd2 growth: inactive

Results for O=C(CCc1nc2ccccc2[nH]1)N1C[C@@H](CO)[C@H](c2ccncc2)C1 ?
Pf Dd2 growth: 22.8%

How did COc1ccc2ccc(OCc3nc(C(=O)N4CC(N5CCCCC5)C4)co3)cc2c1 do in these assays?
Pf Dd2 growth: 8.91µM*

How did Cc1ccc(S(=O)(=O)N2CCc3c(C(=O)NCC(C)C)cccc32)cc1 do in these assays?
Pf Dd2 growth: -9.1%

What do the screens show for `Cc1ccc(NCc2cccn2-c2nnc(N3CCC(C(=O)NCc4ccccc4C)CC3)s2)cc1`?
Pf Dd2 growth: inactive

How did O=[S+]1([O-])NCC2(CCN(Cc3ccccc3C(F)(F)F)CC2)Nc2ccccc21 do in these assays?
Pf Dd2 growth: 12.6µM*

Results for O=C(c1coc(COc2ccc(F)cc2Cl)n1)N1CCCCO1 ?
Pf Dd2 growth: -23.6%

How did O=C(CN1C(=O)NC2(CCCCC2)C1=O)Nc1ccc(C(F)(F)F)cc1 do in these assays?
Pf Dd2 growth: inactive

What do the screens show for `NS(=O)(=O)c1ccc(C(=O)N2CCCC(c3ccn[nH]3)C2)cc1` (stereo not given)?
Pf Dd2 growth: -9.8%

What do the screens show for `Cc1ccc(C(=O)c2cn(Cc3ccccc3)c3cc4c(cc3c2=O)OCCO4)cc1`?
Pf Dd2 growth: inactive
